Laboratory results reported in ChEMBL document CHEMBL3988442, “University of Dundee, Small-Polar-MMV Screening Library” (2021).
Hit rate of the full screen: of about 38,000 compounds, about 1,200 (3.2%) showed an effect of 50% or more. The median lay at about -58%. Only a selection was taken, and strong results are over-represented in it overall.

Tested on: Plasmodium falciparum
Experiment: Calibr Malaria Delayed Death Assay SOP
Assay type: functional, organism-based
Design: scale not given: in the data most compounds retested in dose-response had high values
Settings: concentration 4.99e-06 (unit not given; other assays of the set use mol/L)

Structure (SMILES)	Percent Effect [%]
Cn1cc(CN2CCCC23CCN(C(=O)c2ccsc2)CC3)cn1.O=C(O)C(F)(F)F	-0.2713
Cc1c(F)cc(C(=O)O)cc1S(=O)(=O)Nc1ccc(F)c(C#N)c1	-35.67
Cc1cc(C)nc(CN(C)c2nc(C3CCCC3)nc3c2cnn3C)c1	-50.46
CC(C)NC(=O)NC[C@H]1C[C@@H]2CCN1C[C@@H]2CN(C)c1ccccc1	-39.27
O=C(c1scc2c1OCCO2)N1CCOC(Cc2ccc(F)cc2)C1 (stereo not drawn)	-16.04
Cc1ccc(N2CC[C@H](OCC3CC3)[C@@H]2Cc2cccnc2)nn1.O=C(O)C(F)(F)F	-86.08
CO[C@H]1CCN(Cc2c(C)noc2C)[C@@H]2CN(Cc3ccncc3)C[C@H]12.O=C(O)C(F)(F)F.O=C(O)C(F)(F)F.O=C(O)C(F)(F)F	-5.39
CO[C@@H]1CCN(Cc2nccs2)C[C@@H]1Cc1ccccc1.O=C(O)C(F)(F)F	-15.24
CCCS(=O)(=O)NCCc1ncc(C)s1	-127.4
COc1ccc(C(=O)O)c(OCC(=O)NC(C)c2ccccc2)c1 (stereo not drawn)	-10.57
O=C(NC1CCc2cc(Cl)ccc21)C1CCN(C(=O)C2CC2)CC1 (stereo not drawn)	-26.17
Clc1cccc(N2CCC(NCc3ncc[nH]3)C2)c1 (stereo not drawn)	65.12
CCCS(=O)(=O)N1CCOC2(CCCN(Cc3ccccn3)C2)C1.O=C(O)C(F)(F)F (stereo not drawn)	-25.77
CC(=O)CSc1nnc2n1N=CN(c1cccc(Cl)c1)C2	-35.13
CCc1cc(N2C[C@H](C3CC3)[C@@H](N)C2)nc(N2CCCC2)n1	69.94
COc1ccc(C[C@H]2CN(Cc3ccoc3)CC[C@@H]2OC)cc1.O=C(O)C(F)(F)F	63.43
COc1ccccc1CNc1c(N2CCN(C(C)=O)CC2)c(=O)c1=O	-13.77
CC[C@H]1CN2CC[C@H]1C[C@@H]2CNC(=O)c1ccco1	-30.73
CS(=O)(=O)N1CCCC12CCN(Cc1ccoc1)CC2	-46.44
c1nc(N2CCc3[nH]cnc3C2)c2cc[nH]c2n1	-49.27
CCC1CN(C(=O)c2ccccc2C(C)=O)CCN1C(C)C (stereo not drawn)	-70.36
CN1CCC(N(C)C(=O)Nc2ccc(Cl)cc2)CC1	-68.4
O=S(=O)(Cc1ccccc1Cl)NCCCN1CCCC1	78.29
CCOCc1nc2c(c(NC(CC)c3cccnc3)n1)CCNCC2 (stereo not drawn)	-63.2

Structure (SMILES)	Percent Effect [%]
O=c1cc(N2CCCCC2)cnn1CC(O)C(F)(F)F (stereo not drawn)	-156.3
Cn1nnc(NCc2ccc(OCc3ccc(Cl)cc3)cc2)n1	-71.17
CCN1CCN(S(=O)(=O)c2cc(C)c(Cl)cc2C)CC1	16.43
CC(NS(C)(=O)=O)c1nc(-c2ccc(Br)cc2)no1 (stereo not drawn)	-124.5
Cc1cccc(CNC2CC3(CCN(CCO)CC3)c3ccccc32)n1.O=C(O)C(F)(F)F.O=C(O)C(F)(F)F (stereo not drawn)	77.51
O=C1CC(c2ccc(F)cc2)c2cnn(C3CCCC3)c2N1 (stereo not drawn)	-115.7
Cc1nc(CC2CCCN(Cc3nc(N)c4ccccc4n3)C2)no1 (stereo not drawn)	18.93
Cc1ccc(C(C(=O)NCCN2CCCCCC2)N(C)C)cc1 (stereo not drawn)	58.29
O=C(O)c1cc(-c2ccn(CC3CC3)n2)n2ccccc12	-79.58
Cn1cc(CN2CC3(CCN(Cc4ccsc4)C3)C2)cn1	-1.772
CCN1CCC(CNCc2c[nH]nc2C(C)(C)C)C1.Cl (stereo not drawn)	-150.6
COc1ccc(Oc2cccc(C#N)n2)cc1CN1CCCC1	-26.21
Cc1c(Cl)cccc1S(=O)(=O)N1CCC2(CC1)OCCS2	-126
CCc1c(C)n(CCC#N)c2nc3ccccc3n2c1=O	-59.08
CN(C)c1ncccc1CNc1snc(Cl)c1C#N	-8.92
O=C(O)C(F)(F)F.O=S(=O)(C1CC1)N1CCc2ncnc(N3CCCC3)c2CC1	-107.1
Cc1cnccc1-c1cc(NCCO)nc2[nH]ccc12	-75.39
Cc1c(C)n(-c2ccccn2)c2nc3c(c(N)c12)CCCC3	19.64
COCCC(=O)N1CCC2(CCCN2Cc2ccccc2)C1 (stereo not drawn)	-58.21
COc1ccccc1C(C)(C)NCc1ccco1	64.69
O=S(=O)(NCCN1CCCCC1Cn1cncn1)c1ccccc1 (stereo not drawn)	-173.3
O=c1cc(Cn2ccnc2)nc2n1CCCN(Cc1cccs1)C2	-55.92
Cc1nc(CN2CCN(CCCc3ccccc3)CC2)no1	-34.84
CC(NC1CCN(CCS(C)(=O)=O)CC1)c1ccc(Cl)cc1 (stereo not drawn)	56.47
